# Laboratory results: paper PMC8384837, “Expanding the binding specificity for RNA recognition by a PUF domain”
# Key:
# Assay in all cases: yeast three-hybrid, YBZ-1, SC-Leu-His + 0.5 mM 3-AT, 4 days
# Conditions in all cases: tags: N-Gal4 AD-HA kept; label: inside an RPR1-promoter hybrid RNA with tandem MS2 sites; ssRNA
# [1] = biological target: PUM1 PUF domain R3-MCG (Homo sapiens, UniProt Q14671 828-1176, C935M;R936C;Q939G)
# Procedure, shortened: (§1)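 Pumilio-1 PUF domain libraries, randomized (NNK) at the three base-contacting residues of each repeat, were co-expressed with matching RNA elements from a centromeric plasmid in strain YBZ-1 (LexA–MS2 coat fusion, HIS3 reporter). Transformants were plated on SC-Leu (input) and SC-Leu-His + 0.5 mM 3-AT (selection) for four days, and repeat regions were PCR-amplified and Illumina-sequenced. The interaction score is the log2 change in variant frequency from input to selection, with pseudocount 1 where absent.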
# [2] = biological target: PUM1 PUF domain R7-QNR (Homo sapiens, UniProt Q14671 828-1176, S1079Q;E1083R)
# Procedure, shortened: as §1
# [3] = biological target: PUM1 PUF domain R7-RVR (Homo sapiens, UniProt Q14671 828-1176, S1079R;N1080V;E1083R)
# Procedure, shortened: as §1
# [4] = biological target: PUM1 PUF domain R5-GQA (Homo sapiens, UniProt Q14671 828-1176, C1007G;R1008Q;Q1011A)
# Procedure, shortened: as §1
# [5] = biological target: PUM1 PUF domain R5-TND (Homo sapiens, UniProt Q14671 828-1176, C1007T;R1008N;Q1011D)
# Procedure, shortened: as §1
# [6] = biological target: PUM1 PUF domain R5-AQR (Homo sapiens, UniProt Q14671 828-1176, C1007A;R1008Q;Q1011R)
# Procedure, shortened: as §1
# [7] = biological target: PUM1 PUF domain R5-PHD (Homo sapiens, UniProt Q14671 828-1176, C1007P;R1008H;Q1011D)
# Procedure, shortened: as §1
# [8] = biological target: PUM1 PUF domain R4-QGA (Homo sapiens, UniProt Q14671 828-1176, N971Q;H972G;Q975A)
# Procedure, shortened: as §1
# [9] = biological target: PUM1 PUF domain R8-RYK (Homo sapiens, UniProt Q14671 828-1176, N1122R;Q1126K)
# Procedure, shortened: as §1
# [10] = biological target: T1, PUM1 PUF domain R6-TWS (Homo sapiens, UniProt Q14671 828-1176, N1043T;Y1044W;Q1047S)
# T1 sequence: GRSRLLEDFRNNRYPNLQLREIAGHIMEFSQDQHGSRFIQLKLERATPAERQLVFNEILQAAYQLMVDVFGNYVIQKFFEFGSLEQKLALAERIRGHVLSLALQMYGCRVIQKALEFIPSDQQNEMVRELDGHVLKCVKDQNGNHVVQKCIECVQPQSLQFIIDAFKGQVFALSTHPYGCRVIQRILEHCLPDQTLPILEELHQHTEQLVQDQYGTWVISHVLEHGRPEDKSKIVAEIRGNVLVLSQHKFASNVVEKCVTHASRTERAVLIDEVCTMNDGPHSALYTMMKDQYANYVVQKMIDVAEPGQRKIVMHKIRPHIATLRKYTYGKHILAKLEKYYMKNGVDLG
# Procedure, shortened: as §1
sequence,measurement,setting,value
GGCUAGAACUAGUGGAUCCCCCGGCGCCCGGCGGCUCGAGCCCGGGUAAGUGUAAGUAGUCUGCAUGCCGCCGGGCGCCAUGCCUGCAGGUCGACUCUAGAAAACAUG,binding signal,[1],2.55 log2 enrichment (interaction score)
GGCUAGAACUAGUGGAUCCCCCGGCGCCCGGCGGCUCGAGCCCGGGUAAGUCUAAAUAGUCUGCAUGCCGCCGGGCGCCAUGCCUGCAGGUCGACUCUAGAAAACAUG,binding signal,[2],3.58 log2 enrichment (interaction score)
same,binding signal,[3],0.98 log2 enrichment (interaction score)
GGCUAGAACUAGUGGAUCCCCCGGCGCCCGGCGGCUCGAGCCCGGGUAAGUGUUAAUAGUCUGCAUGCCGCCGGGCGCCAUGCCUGCAGGUCGACUCUAGAAAACAUG,binding signal,[4],2.64 log2 enrichment (interaction score)
same,binding signal,[5],2.81 log2 enrichment (interaction score)
same,binding signal,[6],3.22 log2 enrichment (interaction score)
same,binding signal,[7],3.76 log2 enrichment (interaction score)
GGCUAGAACUAGUGGAUCCCCCGGCGCCCGGCGGCUCGAGCCCGGGUAAGUGUCAAUAGUCUGCAUGCCGCCGGGCGCCAUGCCUGCAGGUCGACUCUAGAAAACAUG,binding signal,[6],5.35 log2 enrichment (interaction score)
GGCUAGAACUAGUGGAUCCCCCGGCGCCCGGCGGCUCGAGCCCGGGUAAGUGUAUAUAGUCUGCAUGCCGCCGGGCGCCAUGCCUGCAGGUCGACUCUAGAAAACAUG,binding signal,[8],2.73 log2 enrichment (interaction score)
GGCUAGAACUAGUGGAUCCCCCGGCGCCCGGCGGCUCGAGCCCGGGUAAGUGUACAUAGUCUGCAUGCCGCCGGGCGCCAUGCCUGCAGGUCGACUCUAGAAAACAUG,binding signal,[8],2.09 log2 enrichment (interaction score)
GGCUAGAACUAGUGGAUCCCCCGGCGCCCGGCGGCUCGAGCCCGGGUAAGCGUAAAUAGUCUGCAUGCCGCCGGGCGCCAUGCCUGCAGGUCGACUCUAGAAAACAUG,binding signal,[9],7.26 log2 enrichment (interaction score)
GGCUAGAACUAGUGGAUCCCCCGGCGCCCGGCGGCUCGAGCCCGGGUAAGUGUAAAUAGUCUGCAUGCCGCCGGGCGCCAUGCCUGCAGGUCGACUCUAGAAAACAUG,binding signal,[10],2.56 log2 enrichment (interaction score)
GGCUAGAACUAGUGGAUCCCCCGGCGCCCGGCGGCUCGAGCCCGGGUAAGUGAAAAUAGUCUGCAUGCCGCCGGGCGCCAUGCCUGCAGGUCGACUCUAGAAAACAUG,binding signal,[10],5.32 log2 enrichment (interaction score)
GGCUAGAACUAGUGGAUCCCCCGGCGCCCGGCGGCUCGAGCCCGGGUAAGUUUAAAUAGUCUGCAUGCCGCCGGGCGCCAUGCCUGCAGGUCGACUCUAGAAAACAUG,binding signal,[3],4.32 log2 enrichment (interaction score)
